Values joined by “and” are separate entries in the source; they are usually repeats but may differ in a detail not shown here. Equal entries are not always repeated. Results filed as inconclusive are left out. Active and inactive are the calls of the source. Unless noted, the call rests on the fitted dose curve.
Tests used:
[1] = Nuclear factor erythroid 2-related factor 2/antioxidant responsive element (Nrf2/ARE) small molecule agonists: qHTS cell viability counter screen in human keratinocytes (AID 1919968; active means well fitted curve in the direction sought with a large enough effect in the repeat runs; an effect the other way counts as inactive or inconclusive; further: nearly all actives have a fitted effect of over 55% in size)
Summary of the method: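 CellTiter-Fluor fluorescence, read 1 h after reagent, gave viability in the same wells as the ARE-luciferase assay. KeratinoSens cells (1,500/well) had 23 h compound exposure at 37 C/5% CO2 following 5 h plating.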

[2] = Nuclear factor erythroid 2-related factor 2/antioxidant responsive element (Nrf2/ARE) small molecule agonists: luciferase reporter gene qHTS assay in human keratinocytes (AID 1919969); further: nearly all actives have a fitted effect of over 35% in size
[3] = biological target: Gonadotropin-releasing hormone receptor (Homo sapiens) (UniProt P30968); assay: Human gonadotropin-releasing hormone receptor (GnRHR) small molecule agonists, calcium flux assay in GnRHR-HEK293 cells (AID 1920063); further: nearly all actives have a fitted effect of over 35% in size; further: potency means the concentration at half of the fitted maximal effect
Summary of the method: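 Agonist mode: compounds at 15 concentrations, in triplicate, went onto calcium dye-loaded GnRHR-HEK293 cells. Intracellular calcium was then followed as 480/540 nm fluorescence at 1 s intervals over 3 min.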

[4] = biological target: KiSS-1 receptor (Homo sapiens) (UniProt Q969F8); assay: Human kisspeptin (KISS1R) small molecule agonists, calcium flux assay in KISS1R-HEK293 cells (AID 1920064; active means well fitted curve in the direction sought with a large enough effect in the repeat runs; an effect the other way counts as inactive or inconclusive)
Summary of the method: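 Agonist mode: intracellular calcium rise tracked at 1 s intervals over 3 min (480/540 nm) immediately after compound addition to dye-loaded KISS1R-HEK293 stable cells. Each compound tested at 15 concentrations in triplicate.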

[5] = G protein-coupled receptor (GPCR) small molecule agonists, calcium flux assay: HEK293 wild type cell line counter screen (AID 1920065)
Summary of the method: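 Calcium flux counter screen: compound added in agonist mode at 15 concentrations in triplicate to dye-loaded parental HEK293 cells. Fluorescence (480/540) read kinetically for 3 min; ATP served as positive control.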

[6] = p53 small molecule agonists, cell-based qHTS assay with human liver microsomes (AID 1963577);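 further: p53 response element beta-lactamase reporter cells with liver microsomes plus NADPH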
Summary of the method: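 With metabolic activation: human liver microsomes (0.5 mg/mL final) plus NADPH (0.5 mg/mL final) added alongside compounds to p53RE-bla cells; 16 h 37 C exposure; beta-lactamase read by LiveBLAzer fluorescence.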

[7] = p53 small molecule agonists, cell-based qHTS assay with rat liver microsomes (AID 1963578)
Summary of the method: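 Metabolic activation by rat liver microsomes and NADPH, each 0.5 mg/mL final, added right after compounds to p53RE-bla reporter cells (4,000/well, plated 5 h earlier). 16 h at 37 C, then LiveBLAzer substrate for 2 h at room temperature in the dark; fluorescence read-out.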

[8] = p53 small molecule agonists, cell-based qHTS assay with human liver microsomes: qHTS cell viability counter screen (AID 1963579); further: nearly all actives have a fitted effect of over 45% in size
Summary of the method: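 Metabolic activation used human liver microsomes and NADPH, both 0.5 mg/mL final, over 16 hours at 37 C on p53RE-bla cells (4,000/well). Cytotoxicity measured by CellTiter-Glo luminescence, 30 min at room temperature.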

[9] = p53 small molecule agonists, cell-based qHTS assay: qHTS cell viability counter screen (AID 1963581); further: nearly all actives have a fitted effect of over 45% in size
Summary of the method: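 Counter screen read by CellTiter-Glo luminescence (ATP content, 30 min at room temperature), run in the same wells as the beta-lactamase reporter read. HCT-116 p53RE-bla cells saw compounds for 16 h at 37 C.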

[10] = p53 small molecule agonists, cell-based qHTS assay (AID 1963582; active means well fitted activation curve with a large enough effect in the signal ratio in the repeat runs, not every such curve was filed as active; the % refers to the signal ratio)
Summary of the method: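 Read-out is beta-lactamase FRET fluorescence after 2 h at room temperature with LiveBLAzer B/G substrate. p53 response element-bla cells were treated 16 h at 37 C with compounds in DMSO, added 5 h after seeding.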

[11] = biological target: 5-hydroxytryptamine receptor 2A (Homo sapiens) (UniProt P28223); assay: 5-hydroxytryptamine receptor 2A (HTR2A) small molecule antagonists, cell-based qHTS assay (AID 1963586); further: nearly all actives have a fitted effect of over 45% in size
Summary of the method: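 CHO cells stably expressing human HTR2A were plated for 18 h at 37 C, then loaded with calcium dye for 1 h. Compounds were preincubated 5 min at room temperature before DOI (4 nM solution) was added. Kinetic fluorescence was read for 3 min.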

[12] = biological target: 5-hydroxytryptamine receptor 2A (Homo sapiens) (UniProt P28223); assay: 5-hydroxytryptamine receptor 2A (HTR2A) small molecule agonists, cell-based qHTS assay (AID 1963587); further: nearly all actives have a fitted effect of over 30% in size
Summary of the method: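 CHO cells stably expressing human HTR2A, plated 18 h, loaded with calcium dye 1 h at 37 C. Agonist mode: compounds added and intracellular calcium fluorescence recorded kinetically for 2 min at 1 sec intervals.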

[13] = biological target: Muscarinic acetylcholine receptor M1 (Homo sapiens) (UniProt P11229); assay: Cholinergic receptor muscarinic 1 (CHRM1) small molecule antagonists, cell-based qHTS assay (AID 1963588); further: nearly all actives have a fitted effect of over 40% in size
Summary of the method: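 Compounds were tested at 15 concentrations in three independent runs. Dye-loaded CHRM1-CHO cells were exposed 5 min at room temperature before stimulation by acetylcholine added at 50nM. Intracellular calcium was read kinetically on FDSS for 3 min.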

[14] = biological target: Muscarinic acetylcholine receptor M1 (Homo sapiens) (UniProt P11229); assay: Cholinergic receptor muscarinic 1 (CHRM1) small molecule agonists, cell-based qHTS assay (AID 1963589); further: nearly all actives have a fitted effect of over 35% in size
Summary of the method: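 Agonist-mode calcium-flux screen: compounds at 15 concentrations, three independent runs, were pin-transferred onto dye-loaded human CHRM1-CHO cells. Fluorescence was then recorded kinetically every second over minutes.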

[15] = cAMP Responsive Elements (CRE) small molecule agonists, cell-based qHTS assay (AID 1963590)
Summary of the method: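 Agonist mode: compound added to CRE-bla HEK 293T cells (2,000/well, 18 h after plating) for 3 h at 37 C/5% CO2. Reporter activity detected via FRET beta-lactamase substrate, 2 h room-temperature loading.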

[16] = cAMP Responsive Elements (CRE) small molecule antagonists, cell-based qHTS assay (AID 1963591; active means well fitted inhibition curve with a large enough effect in the signal ratio in the repeat runs, not every such curve was filed as active; the % refers to the signal ratio)
Summary of the method: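 Antagonist mode: compounds are added alongside the adenylyl cyclase activator NKH477 (0.25 uM final) to CRE-bla HEK293T cells for 3 h. LiveBLAzer FRET substrate, 2 h at room temperature, reports bla expression.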

[17] = biological target: Beta-2 adrenergic receptor (Homo sapiens) (UniProt P07550); assay: Adrenergic beta2 receptor (ADRB2) small molecule antagonists, cell-based qHTS assay (AID 1963592); further: series mostly up to about 92 µM; nearly all actives have a fitted effect of over 50% in size
Summary of the method: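 Assay format: CHO-ADRB2 cells, 18-20hr seeding at 37C/5% CO2, then compound plus 1nM isoproterenol agonist mix for 0.5hr RT. Homogeneous time-resolved fluorescence cAMP detection after 1hr, expressed as 665/615 nm ratio.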

[18] = biological target: D(2) dopamine receptor (Homo sapiens) (UniProt P14416); assay: Dopamine D2 receptor (DRD2) small molecule agonists, cell-based qHTS assay (AID 1963594); further: nearly all actives have a fitted effect of over 35% in size
Summary of the method: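 HEK293 cells stably expressing human DRD2, pre-treated with PDE inhibitor Ro20-1724 (0.1 mM final) and compound 10 min at room temperature, then stimulated with NKH477 (200nM […]) for 30 min. cAMP read by HTRF (665/620 nm).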

[19] = biological target: D(2) dopamine receptor (Homo sapiens) (UniProt P14416); assay: Dopamine D2 receptor (DRD2) small molecule antagonists, cell-based qHTS assay (AID 1963595; active means well fitted inhibition curve with a large enough effect in the signal ratio in the repeat runs, with a control signal flat; the % refers to the signal ratio; further: potency means the concentration at half of the fitted maximal effect)
Summary of the method: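 DRD2-HEK293; 0.1 mM Ro20-1724; cpd 10 min RT; NKH477 200 nM + quinpirole 12 nM, 30 min RT; HTRF cAMP (cAMP-d2/anti-cAMP cryptate), 665/620 nm ratio after 1 h.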

[20] = p53 small molecule agonists, cell-based qHTS assay with rat liver microsomes: qHTS cell viability counter screen (AID 1963580); further: nearly all actives have a fitted effect of over 45% in size
Summary of the method: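 Cytotoxicity counter screen: intracellular ATP measured by CellTiter-Glo luminescence in the same wells as the beta-lactamase reporter read, on HCT-116 p53RE-bla cells exposed 16 h at 37 C to compounds with rat liver microsomes and NADPH, each 0.5 mg/mL final.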

Measured: Potency

Chain of 5-hydroxytryptamine receptor 2A (Homo sapiens) (P28223 whole entry, looked up): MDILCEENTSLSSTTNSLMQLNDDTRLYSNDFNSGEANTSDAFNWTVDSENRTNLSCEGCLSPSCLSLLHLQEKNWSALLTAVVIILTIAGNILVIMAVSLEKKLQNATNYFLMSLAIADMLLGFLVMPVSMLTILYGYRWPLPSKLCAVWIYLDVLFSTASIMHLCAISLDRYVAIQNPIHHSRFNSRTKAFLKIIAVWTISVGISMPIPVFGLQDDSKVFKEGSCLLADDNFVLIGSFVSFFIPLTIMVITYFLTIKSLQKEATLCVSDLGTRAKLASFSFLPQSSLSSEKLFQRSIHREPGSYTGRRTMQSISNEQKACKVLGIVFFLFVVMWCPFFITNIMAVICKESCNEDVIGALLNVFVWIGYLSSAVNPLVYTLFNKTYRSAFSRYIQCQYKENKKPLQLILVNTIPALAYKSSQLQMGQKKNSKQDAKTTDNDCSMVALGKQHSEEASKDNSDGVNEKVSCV
Chain of Beta-2 adrenergic receptor (Homo sapiens) (P07550 whole entry, looked up): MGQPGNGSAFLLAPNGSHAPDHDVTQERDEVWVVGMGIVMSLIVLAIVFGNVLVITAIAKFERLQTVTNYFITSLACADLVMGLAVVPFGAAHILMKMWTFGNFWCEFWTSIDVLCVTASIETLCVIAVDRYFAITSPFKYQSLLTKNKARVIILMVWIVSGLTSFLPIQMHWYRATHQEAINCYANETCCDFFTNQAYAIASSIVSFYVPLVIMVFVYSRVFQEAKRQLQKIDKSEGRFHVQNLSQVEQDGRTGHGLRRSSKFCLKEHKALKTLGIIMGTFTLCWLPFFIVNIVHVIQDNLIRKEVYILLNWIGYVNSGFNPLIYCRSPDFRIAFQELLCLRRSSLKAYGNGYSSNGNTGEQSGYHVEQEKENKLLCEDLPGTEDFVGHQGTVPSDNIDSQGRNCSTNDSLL
Chain of Muscarinic acetylcholine receptor M1 (Homo sapiens) (P11229 whole entry, looked up): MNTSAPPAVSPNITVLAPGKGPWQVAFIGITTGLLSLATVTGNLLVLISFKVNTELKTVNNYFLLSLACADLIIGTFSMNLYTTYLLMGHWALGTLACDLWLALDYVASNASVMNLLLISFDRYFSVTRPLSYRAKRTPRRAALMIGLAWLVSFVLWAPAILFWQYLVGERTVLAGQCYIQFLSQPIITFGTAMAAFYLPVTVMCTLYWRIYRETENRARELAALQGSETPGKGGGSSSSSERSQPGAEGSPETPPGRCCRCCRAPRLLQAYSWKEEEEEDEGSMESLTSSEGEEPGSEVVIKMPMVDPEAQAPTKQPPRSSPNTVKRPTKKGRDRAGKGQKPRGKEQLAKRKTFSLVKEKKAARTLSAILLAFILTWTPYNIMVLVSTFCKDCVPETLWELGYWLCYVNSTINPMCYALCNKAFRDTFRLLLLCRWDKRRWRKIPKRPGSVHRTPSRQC
Chain of KiSS-1 receptor (Homo sapiens) (Q969F8 whole entry, looked up): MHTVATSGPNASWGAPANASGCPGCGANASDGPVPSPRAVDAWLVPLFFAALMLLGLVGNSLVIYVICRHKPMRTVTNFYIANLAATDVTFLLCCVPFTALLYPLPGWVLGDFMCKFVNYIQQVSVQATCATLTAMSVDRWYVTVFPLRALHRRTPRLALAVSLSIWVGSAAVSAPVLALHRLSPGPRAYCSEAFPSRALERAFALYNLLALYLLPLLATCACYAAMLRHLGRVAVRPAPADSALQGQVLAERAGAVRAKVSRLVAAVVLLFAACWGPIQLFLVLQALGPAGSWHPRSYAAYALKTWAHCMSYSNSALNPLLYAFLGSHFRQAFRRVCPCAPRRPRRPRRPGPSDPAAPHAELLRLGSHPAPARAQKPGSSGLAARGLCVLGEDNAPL
Chain of Gonadotropin-releasing hormone receptor (Homo sapiens) (P30968 whole entry, looked up): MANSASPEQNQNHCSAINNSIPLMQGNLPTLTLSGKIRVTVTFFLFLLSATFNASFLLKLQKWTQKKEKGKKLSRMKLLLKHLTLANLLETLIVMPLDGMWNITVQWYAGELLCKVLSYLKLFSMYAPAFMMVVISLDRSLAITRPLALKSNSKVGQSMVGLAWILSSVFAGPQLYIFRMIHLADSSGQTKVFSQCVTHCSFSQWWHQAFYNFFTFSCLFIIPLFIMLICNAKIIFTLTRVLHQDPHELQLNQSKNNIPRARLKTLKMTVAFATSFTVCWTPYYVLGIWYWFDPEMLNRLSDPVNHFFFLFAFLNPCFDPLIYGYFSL
Chain of D(2) dopamine receptor (Homo sapiens) (P14416 whole entry, looked up): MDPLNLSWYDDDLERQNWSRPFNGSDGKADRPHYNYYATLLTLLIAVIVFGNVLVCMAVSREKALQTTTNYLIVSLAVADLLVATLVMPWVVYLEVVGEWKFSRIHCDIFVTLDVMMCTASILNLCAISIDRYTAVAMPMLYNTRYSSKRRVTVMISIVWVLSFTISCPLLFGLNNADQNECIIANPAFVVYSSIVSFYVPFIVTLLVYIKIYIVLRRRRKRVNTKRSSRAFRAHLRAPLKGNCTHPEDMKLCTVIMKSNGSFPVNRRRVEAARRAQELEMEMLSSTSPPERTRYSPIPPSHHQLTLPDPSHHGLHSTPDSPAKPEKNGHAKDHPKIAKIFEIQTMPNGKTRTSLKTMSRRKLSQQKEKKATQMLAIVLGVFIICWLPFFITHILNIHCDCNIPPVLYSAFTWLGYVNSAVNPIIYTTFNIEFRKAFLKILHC

Clc1ccc(Sc2cc(Cl)c(Cl)cc2Cl)cc1
not listed: [20]
inactive: all other assays above

CNC[C@H](O)c1ccc(O)c(O)c1
active: [3] 110 nM and 233 nM | [19] 13 µM
not listed: [9] | [11] | [12] | [13] | [14] | [15] | [17]
inactive: all other assays above

CCCCCCCC=O
not listed: [20]
inactive: all other assays above

CC(=O)C(C)C
not listed: [15] | [20]
inactive: all other assays above

CCCCCCOC(C)=O
not listed: [9] | [16]
inactive: all other assays above

CC(=O)CC(C)(C)O
not listed: [9]
inactive: all other assays above

C=C1C2CCC(C2)C1(C)C (centres undefined)
not listed: [20]
inactive: all other assays above

COCN(COC)c1nc(N(COC)COC)nc(N(COC)COC)n1
not listed: [20]
inactive: all other assays above

From PubChem BioAssay (Tox21)
